# Measured values: ChEMBL document CHEMBL3988442, “University of Dundee, Small-Polar-MMV Screening Library” (2021)
# For some assays here: Measured potencies and affinities stand elsewhere.
# Columns and labels:
# Parameters in all cases: scale not given: direction of the effect not stated beside the values
# [1] = molecular target: Protein translocase subunit SecA (Escherichia coli (strain K12)) (UniProt P10408); test: Assay to Identify E. coli SecA ATPase Inhibitors; assay type: functional; conditions: 30 µM
# [2] = molecular target: T1, Ubiquitin-activating enzyme e1, putative (Leishmania donovani (strain BPK282A1)) (UniProt E9BSI1); test: Leishmania donovani Ubiquitin Activating Enzyme (LdE1); assay type: functional; conditions: 30 µM
# T1 sequence (whole entry): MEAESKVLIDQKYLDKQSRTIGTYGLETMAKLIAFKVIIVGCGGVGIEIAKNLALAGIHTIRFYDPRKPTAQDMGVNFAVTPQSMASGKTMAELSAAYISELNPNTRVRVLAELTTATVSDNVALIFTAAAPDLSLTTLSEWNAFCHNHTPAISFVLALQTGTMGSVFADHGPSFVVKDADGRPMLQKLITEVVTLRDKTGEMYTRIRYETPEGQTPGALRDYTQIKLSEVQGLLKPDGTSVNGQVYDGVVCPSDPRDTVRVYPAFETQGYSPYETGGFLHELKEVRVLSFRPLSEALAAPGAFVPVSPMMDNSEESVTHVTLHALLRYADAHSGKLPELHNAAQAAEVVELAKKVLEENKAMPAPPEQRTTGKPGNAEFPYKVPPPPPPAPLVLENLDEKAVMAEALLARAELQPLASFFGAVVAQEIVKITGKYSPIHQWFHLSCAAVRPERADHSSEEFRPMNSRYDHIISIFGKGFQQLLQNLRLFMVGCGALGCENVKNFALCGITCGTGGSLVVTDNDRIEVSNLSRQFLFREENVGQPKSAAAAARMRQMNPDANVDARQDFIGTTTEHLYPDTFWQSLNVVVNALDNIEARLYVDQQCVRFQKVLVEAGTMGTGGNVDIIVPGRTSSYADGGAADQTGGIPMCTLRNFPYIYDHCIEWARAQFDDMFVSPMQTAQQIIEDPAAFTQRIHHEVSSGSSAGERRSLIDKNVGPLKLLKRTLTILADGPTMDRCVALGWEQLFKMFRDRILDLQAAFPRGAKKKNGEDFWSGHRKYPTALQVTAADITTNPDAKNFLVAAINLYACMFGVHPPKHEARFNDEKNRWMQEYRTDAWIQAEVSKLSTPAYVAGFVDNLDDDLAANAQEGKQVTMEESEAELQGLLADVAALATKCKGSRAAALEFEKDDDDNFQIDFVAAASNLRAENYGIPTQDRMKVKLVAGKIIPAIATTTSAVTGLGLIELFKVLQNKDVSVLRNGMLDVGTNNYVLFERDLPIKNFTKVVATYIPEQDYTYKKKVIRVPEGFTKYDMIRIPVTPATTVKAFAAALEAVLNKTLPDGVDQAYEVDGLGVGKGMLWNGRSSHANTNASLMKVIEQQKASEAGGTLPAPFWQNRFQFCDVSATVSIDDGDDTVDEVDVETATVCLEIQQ
# [3] = molecular target: AMP-activated protein kinase, AMPK (Homo sapiens) (UniProt P54646+O43741+P54619+Q9UGJ0+Q9Y478+Q13131+Q9UGI9); test: AMP-dependent Kinase enzyme assay. An in vitro enzyme assay that detects ADP turnover that is directly proportional to AMPK activity. This uses naive AMPK that is activated during the assay with MK-8722; assay type: functional; conditions: 30 µM
# [4] = molecular target: Sialic acid-binding Ig-like lectin 9 (Homo sapiens) (UniProt Q9Y336); test: Hs-Siglec9 ALPHAscreen SOP 20170721; conditions: 10 µM
# Trypanosoma cruzi = test: Trypanosoma cruzi phosphomannomutase and mannose-1-phosphate guanylyltransferase assay; assay type: functional; conditions: 10 µM
# [5] = molecular target: T2, Arginase-2, mitochondrial (Homo sapiens) (UniProt P78540); test: in vitro enzyme assay to detect the production of urea directly proportional to the activity of Arginase II; assay type: functional; conditions: 33.3 µM; further: in the data most compounds retested in dose-response had high values
# T2 sequence (whole entry): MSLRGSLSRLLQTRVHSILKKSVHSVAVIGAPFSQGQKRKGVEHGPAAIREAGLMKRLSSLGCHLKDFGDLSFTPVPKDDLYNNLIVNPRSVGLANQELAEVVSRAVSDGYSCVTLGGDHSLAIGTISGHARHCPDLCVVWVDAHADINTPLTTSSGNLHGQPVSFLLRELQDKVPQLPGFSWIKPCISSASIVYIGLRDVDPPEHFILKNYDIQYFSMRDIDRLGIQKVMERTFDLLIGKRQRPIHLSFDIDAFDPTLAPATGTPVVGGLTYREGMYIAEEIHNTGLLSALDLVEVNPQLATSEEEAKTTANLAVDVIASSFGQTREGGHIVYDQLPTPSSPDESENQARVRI
# [6] = molecular target: T3, Proteasome subunit beta (Trypanosoma cruzi) (UniProt O96673); test: Trypanosoma cruzi proteasome chymotrypsin-like activity (TcProtChymo) assay.; further: in the data most compounds retested in dose-response had high values; assay type: functional; conditions: 9.37 µM
# T3 sequence (whole entry): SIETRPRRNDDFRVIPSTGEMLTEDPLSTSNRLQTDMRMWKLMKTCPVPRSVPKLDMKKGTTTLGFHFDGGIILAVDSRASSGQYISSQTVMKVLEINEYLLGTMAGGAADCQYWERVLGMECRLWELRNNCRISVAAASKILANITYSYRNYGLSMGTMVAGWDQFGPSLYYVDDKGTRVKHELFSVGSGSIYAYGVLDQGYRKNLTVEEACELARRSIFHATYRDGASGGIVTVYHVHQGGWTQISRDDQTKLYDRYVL
# Homo sapiens = organism: Homo sapiens; test: To identify inhibition of the IFN signalling (Jak-Stat) pathway via expression of an eGFP reporter gene under the control of an IFN-stimulated response element (ISRE) containing MxA promoter.; assay type: functional; conditions: 30 µM
# [7] = molecular target: T4, Tyrosyl-tRNA synthetase, putative (Trypanosoma cruzi (strain CL Brener)) (UniProt Q4DSP6); test: Trypanosoma cruzi tyrosyl tRNA synthetase (TcYRS) _High Tyrosine SOP; assay type: functional; conditions: 30 µM; further: in the data most compounds retested in dose-response had high values
# T4 sequence (whole entry): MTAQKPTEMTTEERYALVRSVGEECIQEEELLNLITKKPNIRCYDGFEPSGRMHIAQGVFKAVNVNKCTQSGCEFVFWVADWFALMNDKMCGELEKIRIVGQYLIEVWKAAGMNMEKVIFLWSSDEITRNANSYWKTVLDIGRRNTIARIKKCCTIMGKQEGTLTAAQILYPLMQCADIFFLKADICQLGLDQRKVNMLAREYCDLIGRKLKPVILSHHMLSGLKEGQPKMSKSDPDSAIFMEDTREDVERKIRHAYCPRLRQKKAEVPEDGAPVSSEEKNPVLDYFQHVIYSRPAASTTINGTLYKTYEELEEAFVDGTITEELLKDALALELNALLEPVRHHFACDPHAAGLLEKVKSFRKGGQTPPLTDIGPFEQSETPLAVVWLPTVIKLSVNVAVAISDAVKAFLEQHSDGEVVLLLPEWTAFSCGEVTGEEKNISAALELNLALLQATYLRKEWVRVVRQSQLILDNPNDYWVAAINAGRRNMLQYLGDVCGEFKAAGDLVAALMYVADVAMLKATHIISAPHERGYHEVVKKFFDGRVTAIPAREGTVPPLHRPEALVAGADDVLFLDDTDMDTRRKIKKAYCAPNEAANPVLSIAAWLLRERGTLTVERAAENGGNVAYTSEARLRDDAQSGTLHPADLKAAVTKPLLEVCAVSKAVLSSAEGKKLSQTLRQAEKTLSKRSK
# [8] = molecular target: T4, Tyrosyl-tRNA synthetase, putative (Trypanosoma cruzi (strain CL Brener)); test: Trypanosoma cruzi tyrosyl tRNA synthetase (TcYRS) SOP; assay type: functional; conditions: 30 µM
# [9] = molecular target: Chromo domain-containing protein 1 (Saccharomyces cerevisiae (strain ATCC 204508 / S288c) (Baker's yeast)) (UniProt P32657); test: ScCHD-1 Enzyme Inhibition Assay; assay type: functional; conditions: 30 µM; further: in the data most compounds retested in dose-response had high values
# Chain of Chromo domain-containing protein 1 (Saccharomyces cerevisiae (strain ATCC 204508 / S288c) (Baker's yeast)) (P32657 whole entry, the tested form may be a part): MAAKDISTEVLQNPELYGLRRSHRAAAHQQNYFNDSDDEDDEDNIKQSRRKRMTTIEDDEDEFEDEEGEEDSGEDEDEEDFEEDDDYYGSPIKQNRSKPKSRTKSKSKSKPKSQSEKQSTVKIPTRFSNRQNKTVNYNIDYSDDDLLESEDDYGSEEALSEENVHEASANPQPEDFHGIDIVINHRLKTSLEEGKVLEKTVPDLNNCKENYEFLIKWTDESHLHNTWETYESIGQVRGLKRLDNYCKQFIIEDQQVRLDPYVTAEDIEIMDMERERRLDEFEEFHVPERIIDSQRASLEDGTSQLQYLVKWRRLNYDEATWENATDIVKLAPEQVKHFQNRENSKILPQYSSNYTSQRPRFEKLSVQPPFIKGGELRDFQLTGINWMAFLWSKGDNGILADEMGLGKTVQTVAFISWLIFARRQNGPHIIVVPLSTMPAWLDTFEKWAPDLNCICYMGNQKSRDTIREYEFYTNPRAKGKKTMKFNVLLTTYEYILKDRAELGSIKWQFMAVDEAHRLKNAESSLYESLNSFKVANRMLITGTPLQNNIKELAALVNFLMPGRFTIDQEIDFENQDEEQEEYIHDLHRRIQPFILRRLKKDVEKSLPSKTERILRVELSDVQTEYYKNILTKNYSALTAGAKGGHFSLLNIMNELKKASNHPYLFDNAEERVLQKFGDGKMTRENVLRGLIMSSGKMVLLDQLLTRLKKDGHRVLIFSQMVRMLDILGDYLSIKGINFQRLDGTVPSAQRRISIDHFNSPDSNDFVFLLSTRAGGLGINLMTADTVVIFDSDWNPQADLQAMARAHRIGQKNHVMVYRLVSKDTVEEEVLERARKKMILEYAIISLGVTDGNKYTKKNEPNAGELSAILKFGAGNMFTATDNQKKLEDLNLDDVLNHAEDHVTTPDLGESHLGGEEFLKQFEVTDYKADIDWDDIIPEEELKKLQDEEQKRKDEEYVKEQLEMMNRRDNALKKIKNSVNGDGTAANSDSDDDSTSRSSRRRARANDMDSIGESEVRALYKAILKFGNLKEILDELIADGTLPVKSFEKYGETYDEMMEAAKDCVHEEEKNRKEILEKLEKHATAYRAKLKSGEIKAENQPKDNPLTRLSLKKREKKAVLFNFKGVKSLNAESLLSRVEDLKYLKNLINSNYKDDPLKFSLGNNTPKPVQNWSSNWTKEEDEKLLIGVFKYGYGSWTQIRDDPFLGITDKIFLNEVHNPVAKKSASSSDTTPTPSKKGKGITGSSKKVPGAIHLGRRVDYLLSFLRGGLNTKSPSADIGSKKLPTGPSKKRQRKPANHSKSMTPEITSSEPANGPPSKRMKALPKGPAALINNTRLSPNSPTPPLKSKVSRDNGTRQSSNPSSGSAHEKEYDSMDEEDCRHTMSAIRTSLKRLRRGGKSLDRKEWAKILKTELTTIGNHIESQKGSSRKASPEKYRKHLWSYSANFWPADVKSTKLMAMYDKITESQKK
# Chain of Sialic acid-binding Ig-like lectin 9 (Homo sapiens) (Q9Y336 whole entry): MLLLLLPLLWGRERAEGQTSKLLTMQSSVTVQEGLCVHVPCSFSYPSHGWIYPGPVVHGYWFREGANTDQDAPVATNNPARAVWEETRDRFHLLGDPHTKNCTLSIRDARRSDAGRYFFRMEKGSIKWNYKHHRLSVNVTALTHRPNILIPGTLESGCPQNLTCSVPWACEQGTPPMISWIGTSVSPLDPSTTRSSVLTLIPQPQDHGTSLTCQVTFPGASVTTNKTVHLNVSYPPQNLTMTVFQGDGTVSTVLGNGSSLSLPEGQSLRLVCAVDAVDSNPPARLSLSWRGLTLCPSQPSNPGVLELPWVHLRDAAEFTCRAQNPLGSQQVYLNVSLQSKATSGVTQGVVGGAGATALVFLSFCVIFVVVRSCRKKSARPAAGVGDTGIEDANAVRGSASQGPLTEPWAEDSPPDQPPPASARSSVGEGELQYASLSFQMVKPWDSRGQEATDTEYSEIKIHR
# Chain of Protein translocase subunit SecA (Escherichia coli (strain K12)) (P10408 whole entry): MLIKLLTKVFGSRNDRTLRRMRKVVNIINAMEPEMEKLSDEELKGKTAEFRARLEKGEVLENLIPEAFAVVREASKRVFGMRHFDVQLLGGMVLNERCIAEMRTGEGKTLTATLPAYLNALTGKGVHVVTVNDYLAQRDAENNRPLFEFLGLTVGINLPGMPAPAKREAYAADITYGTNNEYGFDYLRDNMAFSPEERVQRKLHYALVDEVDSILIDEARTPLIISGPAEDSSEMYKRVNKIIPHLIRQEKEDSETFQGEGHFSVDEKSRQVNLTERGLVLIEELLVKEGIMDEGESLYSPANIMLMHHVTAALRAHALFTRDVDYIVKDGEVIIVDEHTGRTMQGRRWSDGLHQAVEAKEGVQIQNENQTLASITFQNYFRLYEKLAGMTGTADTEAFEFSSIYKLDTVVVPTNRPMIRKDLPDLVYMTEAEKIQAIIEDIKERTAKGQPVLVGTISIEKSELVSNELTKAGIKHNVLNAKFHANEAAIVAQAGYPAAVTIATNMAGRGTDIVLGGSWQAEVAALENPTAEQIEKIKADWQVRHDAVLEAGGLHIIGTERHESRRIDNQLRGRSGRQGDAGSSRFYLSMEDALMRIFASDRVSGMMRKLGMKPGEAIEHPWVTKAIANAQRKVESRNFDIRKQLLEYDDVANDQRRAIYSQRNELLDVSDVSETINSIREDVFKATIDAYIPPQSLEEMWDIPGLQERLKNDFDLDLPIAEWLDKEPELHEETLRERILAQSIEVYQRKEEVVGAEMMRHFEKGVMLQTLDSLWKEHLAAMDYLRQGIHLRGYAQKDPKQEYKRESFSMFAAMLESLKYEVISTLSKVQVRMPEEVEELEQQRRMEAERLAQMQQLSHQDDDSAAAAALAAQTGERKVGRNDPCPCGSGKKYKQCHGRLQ
SMILES,Percent Effect [1],Percent Effect [2],Percent Effect [3],Percent Effect [4],Percent Effect (Trypanosoma cruzi),Percent Effect [5],Percent Effect [6],Percent Effect (Homo sapiens),Percent Effect [7],Percent Effect [8],Percent Effect [9]
O=C(NCc1cc[nH]n1)NCC(c1ccccc1Cl)N1CCCC1 (configuration not stated),-5.47%,5.41%,-5.47%,2.23%,-2.25%,4.22%,13.1%,-4.64%,5.38%,13.6%,-1.7%
CC(=O)c1cn(CCC(=O)NCCC(=O)O)c2ccccc12,0.0873%,9.33%,1.48%,3.5%,-3.14%,-6.16%,15.5%,0.418%,9.52%,17.9%,-3.67%
CC(=O)c1cc(CC(=O)NCc2ccc(F)cc2)cs1,-2.72%,0%,1.92%,3.19%,1.93%,-1.43%,1.72%,-0.802%,4.76%,9.76%,-0.261%
Cc1ccc(C(=O)N(C)Cc2cc(Br)cs2)c(=O)[nH]1,1.09%,7.89%,5.18%,-2.8%,-3.8%,-3.55%,23.3%,0.327%,5.32%,7.79%,-3.78%
Cc1ccc(N2CC[C@H]3OCC[C@@]3(C(=O)NC(C)C)C2)nn1,-2.37%,2.7%,-2.16%,0.317%,2.15%,16.7%,6.85%,4.31%,6.93%,18.3%,-5.52%
Cc1cnn(CC2CN(Cc3cccc(C(=O)N(C)C)c3)CCO2)c1 (configuration not stated),-2.21%,23.4%,-1.81%,0.495%,3.56%,-7.83%,14.7%,14.3%,7.77%,19.5%,-9.57%
CCc1noc(CN(C)Cc2ccc(N3CCCCC3)cc2)n1,-2.48%,2.6%,0.261%,13%,3.83%,15.2%,13.5%,5.54%,-6.45%,-8.64%,-6.82%
Cc1nnc2n1CCN(CCS(=O)(=O)c1ccccc1)C2,-2.96%,15.6%,2.16%,8.34%,1.69%,-3.2%,-2.03%,27.6%,2.91%,14.6%,-8%
CC1CCCN(C(=O)CCc2cccnc2)C1 (configuration not stated),2.47%,17.7%,0.257%,-8.86%,-5.57%,6.84%,7.29%,25.3%,3.45%,16.5%,-0.749%
CC(C)c1nccn1C1CCCN(C(=O)c2cnn(C)c2C2CC2)C1 (configuration not stated),-1.82%,13.2%,-2.81%,-2.13%,2.71%,-5.75%,6.34%,-7.13%,13.3%,25.9%,-8.69%
O=C(N[C@@H]1CN(c2ncccn2)C[C@@H]2CCCO[C@@H]21)c1cnccn1,-0.31%,8%,1.89%,11.3%,-1.74%,-48.6%,7.18%,10.6%,-7.29%,20%,-6.1%
COc1cccc(CC(=O)N2CCc3ncnc(NC(C)C)c3CC2)c1,-5.16%,-18.9%,0.899%,-4.76%,-3.42%,-0.319%,7.38%,12.2%,3.24%,7.69%,0.23%
CC(=O)N1CCN(C(=O)NCc2csc(Br)c2)CC1,-7.09%,2.7%,4.94%,5.56%,0.0929%,-0.554%,-3.77%,6.02%,7.92%,1.22%,-0.334%
O=C(Nc1ccccc1F)N(CCO)Cc1ccsc1,-4.39%,0%,2.24%,1.32%,-3.76%,-1.92%,-2.51%,29.1%,-1.47%,-4.88%,10.7%
CCc1noc(C(C)N2CCC(C(=O)Nc3cnn(CC)c3)CC2)n1 (configuration not stated),-1.91%,1.27%,3.92%,-3.56%,1.54%,2.37%,7.72%,8.57%,-4.17%,-10.1%,-28.9%
Cc1nn(C)c(C)c1CC(=O)N1CCCC(n2cccn2)C1 (configuration not stated),-2.93%,-5.26%,-2.25%,-1.17%,6.26%,-5.4%,2.12%,-14.2%,3.45%,3.7%,0.321%
CCOC(=O)c1c(NC(=O)CN2CCN(C(C)=O)CC2)sc2c1CCC2,-3.66%,7.89%,9.52%,4.99%,-0.0974%,-1.18%,7%,-11.1%,4.25%,13%,-4.6%
COc1cccc(CCC(=O)N2CCCCC2Cn2cccn2)c1 (configuration not stated),-4.9%,7.79%,6.53%,2.3%,1.47%,1.9%,3.31%,9.7%,0.952%,2.35%,-13.2%
CN(C)C(=O)N1CCN(Cc2cnn(C)c2)CC2(CNC(=O)C2)C1 (configuration not stated),-2.48%,0%,2.36%,11.3%,-3.03%,-2.87%,17%,3.58%,4.32%,2.56%,3.46%
CC(C)(C)N1CC(C(=O)N2CCN(CCn3cccc3)CC2)CC1=O (configuration not stated),-6.81%,10.7%,-6.2%,27.1%,4.97%,22.4%,12%,5.12%,4.92%,8.64%,-4.28%
Cc1nccn1CC1CCCN1S(=O)(=O)Cc1ccon1 (configuration not stated),-1.65%,20.2%,-1.52%,-6.85%,3.68%,-6.84%,14%,7.78%,5.42%,3.8%,-7.21%
Cc1ccc(N2CCCC(NCC(=O)Nc3cc(C)no3)C2)nn1 (configuration not stated),-1.36%,13.9%,-2.91%,-5.54%,-3.59%,0.215%,13%,17.8%,1.04%,7.59%,-23.2%
